Assay results as given in PubChem BioAssay.
Active and inactive are the calls of the source. Unless noted, how the calls were made is not given here.

Key:
[1] = anti-His antibody binders, primary screen, artefact control for SMM control protein annotation, biochemical, small-molecule microarray, 635 nm fluorescence (AID 1128); conditions: anti-His Alexa647 antibody binding, higher = more signal;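 further: score merges feature fluorescence with signal-to-noise for each printed compound spot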
[2] = tested on: Human papillomavirus type 1a E7 protein (residues 1-88); test: HPV1a E7 small-molecule binders, primary screen, biochemical, small-molecule microarray, residues 1-88, 635 nm (AID 1129); conditions: small-molecule microarray binding, fluorescence 635 nm; higher = more signal
[3] = target: Focal adhesion kinase 1 (Homo sapiens) (UniProt Q05397); test: small-molecule microarray binders of FAK, primary screen, biochemical, 635/667 nm fluorescence, BSA, DTT (AID 1130); conditions: PTK2 binding, 635 nm fluorescence, higher = more signal;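 further: composite of spot emission at 667 nm and signal to noise over triplicate slides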
[4] = tested on: Fibrinogen (Alexa647-labelled); test: fibrinogen binders on compound microarrays, profiling panel, artefact control for SMM control-protein annotation, biochemical, small-molecule microarray, 635/667 nm fluorescence (AID 1131); conditions: fibrinogen-A647 binding fluorescence, higher = more signal;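 further: z-score merges 667 nm fluorescence with per-spot signal-to-noise over triplicate slides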
[5] = target: Follistatin (Homo sapiens) (UniProt P19883); test: follistatin binders on small-molecule microarrays, primary screen, biochemical, small-molecule microarray, 635/667 nm fluorescence (AID 1132); conditions: FST binding, 635 nm fluorescence, higher = more signal
[6] = target: Fibroblast growth factor 2 (Homo sapiens) (UniProt P09038); test: FGF2 binders on small-molecule microarrays, primary screen, biochemical, small-molecule microarray, 635/667 nm fluorescence (AID 1133); conditions: small-molecule microarray binding, FGF2, fluorescence 635/667; higher = more signal
[7] = mitochondrial membrane potential change in A549 cells, profiling panel, cell-based, JC-1 fluorescence, basal, 24 h, 100 nL (AID 1138); conditions: higher = more signal;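 further: A549 lung adenocarcinoma cells under basal conditions with no added stimulus; test concentration not given here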
Lefty1 = Lefty1 binders on small-molecule microarrays, primary screen, biochemical, small-molecule microarray, 635/667 nm fluorescence (AID 1139); conditions: small-molecule microarray binding, fluorescence 635/667; higher = more signal
[8] = tested on: wheat germ agglutinin (Triticum aestivum), Alexa647-labelled; test: wheat germ agglutinin binders on compound microarrays, profiling panel, artefact control for SMM control-protein annotation, biochemical, small-molecule microarray, 635/667 nm fluorescence (AID 1140); conditions: WGA-A647 binding, 635 nm fluorescence, higher = more signal;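 further: score merges 667 nm feature emission with signal to noise over triplicate slides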
[9] = target: Luciferin 4-monooxygenase (Photinus pyralis) (UniProt P08659); test: firefly luciferase enzyme inhibitors, primary screen, biochemical, luminescence, purified enzyme, 2006 set (AID 1141); conditions: SteadyGlo luminescence, 30 min, higher = more signal, called active from +8 up or from −8 down;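 further: cell-free assay with purified firefly luciferase at 100 ng per well in PBS; test concentration not given here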
[10] = tested on: Wnt5a (protein binding on small-molecule microarray); test: Wnt5a binders on small-molecule microarray, primary screen, biophysical, 635/667 nm fluorescence (AID 1142); conditions: 635 nm fluorescence, higher = more signal;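 further: fluorescence read at 667 nm with signal to noise per printed feature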
[11] = cell viability in Huh7 cells, primary screen, cytotoxicity control for HCV replication inhibitor project, CellTiter-Glo luminescence, basal, 48 h (AID 1143); conditions: Huh7 HCV replicon, higher = more signal, called active from +8 up or from −8 down;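 further: Huh7 hepatoma cells carrying a hepatitis C replication reporter with no stimulus; test concentration not given here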
[12] = P. aeruginosa biofilm formation inhibitors, primary screen, PAO1 strain, BacTiter-Glo luminescence, LB-PBS (AID 1144); conditions: 12 h, higher = more signal
[13] = CREB reporter modulators without forskolin, primary screen, cell-based, PC12, CRE-LacZ reporter, unstimulated (AID 1145); conditions: no forskolin, luminescence, 4.5 h, higher = more signal, called active from +8 up or from −8 down
[14] = CREB reporter modulators under forskolin, primary screen, cell-based, PC12, CRE-LacZ reporter, forskolin-stimulated (AID 1146); conditions: luminescence, 4.5 h, higher = more signal, called active from +8 up or from −8 down;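 further: PC12 cells with 6xCRE LacZ reporter stimulated by forskolin 10 µM; beta-galactosidase reporter signal reflecting CREB driven transcription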
[15] = target: Streptavidin (Streptomyces avidinii) (UniProt P22629); test: streptavidin binders on small-molecule microarray, primary screen, artefact control for SMM compound annotation, biophysical, 635/667 nm fluorescence (AID 1147); conditions: streptavidin binding, higher = more signal;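 further: signal reflects streptavidin binding to arrayed compounds as a control protein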
[16] = small-molecule binders of probe aInhba, primary screen, biochemical, small-molecule microarray, 635/667 nm fluorescence (AID 1148); conditions: higher = more signal;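 further: score merges 667nm spot fluorescence with signal-to-noise for antibody binding to printed compounds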
Torsin-1A (Homo sapiens) [17] = target: Torsin-1A (Homo sapiens) (UniProt O14656); test: torsin A binders from cell lysate, primary screen, small-molecule microarray, wild-type, 635/667 nm (AID 1149); conditions: COS7 hTOR1A-WT lysate, 635 nm fluorescence, higher = more signal
Torsin-1A (Homo sapiens) [18] = target: Torsin-1A (Homo sapiens) (UniProt O14656); test: small-molecule binders of mutant TOR1A in lysate, primary screen, cell lysate, small-molecule microarray, COS7 lysate, 635/667 nm fluorescence (AID 1150); conditions: COS7 hTOR1A mutant lysate, 635 nm fluorescence, higher = more signal;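 further: score pools 667 nm emission and signal to noise measuring lysate protein binding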
[19] = tested on: Sonic hedgehog protein (Shh); test: small-molecule binders of Shh protein, primary screen, biochemical, small-molecule microarray, 635/667 nm fluorescence (AID 1151); conditions: small-molecule microarray binding, 635 nm fluorescence; higher = more signal;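 further: Shh protein binding to compounds spotted on small-molecule microarray slides; score combines spot fluorescence intensity with signal-to-noise across triplicate slides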

Torsin-1A (Homo sapiens), sequence (O14656 whole entry, looked up): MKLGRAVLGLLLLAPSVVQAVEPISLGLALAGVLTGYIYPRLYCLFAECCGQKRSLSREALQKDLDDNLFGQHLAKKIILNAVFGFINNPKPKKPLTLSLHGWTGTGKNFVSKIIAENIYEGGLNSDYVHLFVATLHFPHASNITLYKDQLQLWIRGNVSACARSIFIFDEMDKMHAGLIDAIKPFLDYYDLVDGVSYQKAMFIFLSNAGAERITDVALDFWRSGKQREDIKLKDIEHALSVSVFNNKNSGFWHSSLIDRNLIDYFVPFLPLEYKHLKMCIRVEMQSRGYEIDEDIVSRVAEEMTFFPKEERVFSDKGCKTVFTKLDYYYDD
Luciferin 4-monooxygenase (Photinus pyralis), sequence (P08659 whole entry, looked up): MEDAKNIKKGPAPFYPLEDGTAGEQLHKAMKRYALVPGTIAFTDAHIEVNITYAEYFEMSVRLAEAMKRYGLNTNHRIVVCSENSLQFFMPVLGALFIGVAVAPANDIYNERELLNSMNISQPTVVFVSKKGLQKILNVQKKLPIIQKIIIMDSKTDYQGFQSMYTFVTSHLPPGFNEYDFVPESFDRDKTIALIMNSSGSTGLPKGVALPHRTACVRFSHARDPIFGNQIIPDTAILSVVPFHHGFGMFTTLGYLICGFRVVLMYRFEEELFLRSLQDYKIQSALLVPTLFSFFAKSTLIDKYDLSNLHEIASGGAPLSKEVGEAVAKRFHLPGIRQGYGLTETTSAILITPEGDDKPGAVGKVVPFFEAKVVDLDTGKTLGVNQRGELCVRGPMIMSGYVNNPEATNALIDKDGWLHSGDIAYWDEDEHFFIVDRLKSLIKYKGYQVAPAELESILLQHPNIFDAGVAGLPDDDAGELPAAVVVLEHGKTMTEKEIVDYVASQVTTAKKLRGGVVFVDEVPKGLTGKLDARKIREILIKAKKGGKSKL
Fibroblast growth factor 2 (Homo sapiens), sequence (P09038 whole entry, looked up): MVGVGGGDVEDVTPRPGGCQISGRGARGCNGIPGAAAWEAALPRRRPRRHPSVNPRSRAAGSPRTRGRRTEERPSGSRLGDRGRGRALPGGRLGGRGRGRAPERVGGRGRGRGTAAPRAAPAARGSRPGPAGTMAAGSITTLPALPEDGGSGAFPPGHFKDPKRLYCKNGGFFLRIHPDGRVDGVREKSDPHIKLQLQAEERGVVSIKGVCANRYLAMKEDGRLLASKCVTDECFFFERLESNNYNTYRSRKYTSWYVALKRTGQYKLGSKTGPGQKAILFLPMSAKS
Focal adhesion kinase 1 (Homo sapiens), sequence (Q05397 whole entry, looked up): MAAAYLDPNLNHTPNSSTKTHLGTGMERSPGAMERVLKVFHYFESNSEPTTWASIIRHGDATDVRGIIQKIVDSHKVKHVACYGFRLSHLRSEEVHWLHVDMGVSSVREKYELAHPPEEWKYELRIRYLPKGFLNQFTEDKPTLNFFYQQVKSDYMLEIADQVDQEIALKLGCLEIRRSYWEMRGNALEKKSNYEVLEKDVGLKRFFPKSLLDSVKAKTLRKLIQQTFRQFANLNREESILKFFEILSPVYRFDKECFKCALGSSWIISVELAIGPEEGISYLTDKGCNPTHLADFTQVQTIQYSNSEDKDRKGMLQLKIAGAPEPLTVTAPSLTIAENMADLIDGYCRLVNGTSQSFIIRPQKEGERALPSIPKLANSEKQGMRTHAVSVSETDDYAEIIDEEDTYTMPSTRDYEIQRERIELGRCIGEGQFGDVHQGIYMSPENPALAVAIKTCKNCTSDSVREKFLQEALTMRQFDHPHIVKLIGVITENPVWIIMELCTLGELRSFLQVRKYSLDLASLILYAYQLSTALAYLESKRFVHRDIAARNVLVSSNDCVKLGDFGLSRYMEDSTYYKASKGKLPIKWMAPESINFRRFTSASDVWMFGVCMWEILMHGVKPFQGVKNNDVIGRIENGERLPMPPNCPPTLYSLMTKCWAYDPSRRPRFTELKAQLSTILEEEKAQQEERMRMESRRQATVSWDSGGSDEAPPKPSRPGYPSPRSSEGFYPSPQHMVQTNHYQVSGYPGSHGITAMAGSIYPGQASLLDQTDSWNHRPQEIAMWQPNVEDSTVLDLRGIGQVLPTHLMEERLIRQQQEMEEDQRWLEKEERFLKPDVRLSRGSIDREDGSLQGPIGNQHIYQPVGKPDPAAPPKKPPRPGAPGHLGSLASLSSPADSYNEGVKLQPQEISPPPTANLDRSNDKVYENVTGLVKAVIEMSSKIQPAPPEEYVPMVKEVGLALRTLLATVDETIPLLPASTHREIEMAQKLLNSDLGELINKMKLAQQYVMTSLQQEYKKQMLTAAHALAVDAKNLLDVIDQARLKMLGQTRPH
Follistatin (Homo sapiens), sequence (P19883 whole entry, looked up): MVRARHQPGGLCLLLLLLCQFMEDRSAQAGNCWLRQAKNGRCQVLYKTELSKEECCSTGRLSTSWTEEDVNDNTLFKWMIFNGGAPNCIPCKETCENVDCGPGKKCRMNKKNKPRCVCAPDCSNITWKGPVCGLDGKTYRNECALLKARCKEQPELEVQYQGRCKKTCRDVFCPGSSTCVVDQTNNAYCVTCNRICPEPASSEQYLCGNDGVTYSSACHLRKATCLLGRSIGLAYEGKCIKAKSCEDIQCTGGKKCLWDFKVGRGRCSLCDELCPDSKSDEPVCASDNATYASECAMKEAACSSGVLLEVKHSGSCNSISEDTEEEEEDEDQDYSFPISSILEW
Streptavidin (Streptomyces avidinii), sequence (P22629 whole entry, looked up): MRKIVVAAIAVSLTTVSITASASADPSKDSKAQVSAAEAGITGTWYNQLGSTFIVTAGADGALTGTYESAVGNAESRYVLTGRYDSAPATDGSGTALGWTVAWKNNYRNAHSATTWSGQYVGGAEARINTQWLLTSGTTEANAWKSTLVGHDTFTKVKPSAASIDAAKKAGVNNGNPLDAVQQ

Row | Structure (SMILES) | composite z-score [1] | composite z-score [2] | composite z-score [3] | composite z-score [4] | composite z-score [5] | composite z-score [6] | z-score [7] | composite z-score (Lefty1) | composite z-score [8] | z-score [9] | composite z-score [10] | z-score [11] | z-score [12] | z-score [13] | z-score [14] | composite z-score [15] | composite z-score [16] | composite z-score (Torsin-1A (Homo sapiens) [17]) | composite z-score (Torsin-1A (Homo sapiens) [18]) | composite z-score [19]
1 | C=CCNC(=O)[C@H]1[C@@H]2C(=O)O[C@@H](c3ccccc3)[C@@H](c3ccccc3)N2[C@@H](c2ccc(O)cc2)[C@]12C(=O)N(C(=O)OCCOC)c1ccccc12 | 3.08 | 1.24 | 0.484 | 0.886 | 0.852 | 0.198 | -0.8 | 0.31 | 0.708 | -0.109 (inactive) | 0.381 | -2.03 (inactive) | 0.309 (inactive) | 0.128 (inactive) | 5.62 (inactive) | -0.0654 | 0.122 | 0.265 | 1.02 | 1.11
2 | COc1ccc([Si](C)(C)[C@@H]2[C@@H](CCO)O[C@]3(C(=O)N(Cc4ccc(N5CCCCC5=O)cc4)c4ccccc43)[C@H]2C)cc1 | 2.21 | 1.14 | -0.0284 | 0.842 | 1.07 | 1.1 | 1.74 | 0.572 | 0.916 | -1.24 (inactive) | 0.123 | -7.34 (inactive) | -0.701 (inactive) | 8.03 (active) | -1.2 (inactive) | 0.269 | -0.0471 | 0.0458 | 0.342 | 1.72
3 | COC(=O)c1cn(C[C@@H](Cc2ccccc2)NC(=O)N[C@H](CO)CCc2oc(C(C)=O)c(C(=O)OC)c2C(=O)OC)nn1 | 1.42 | 0.533 | 0.192 | 0.729 | 1.02 | 0.86 | 0.642 | 1.17 | 0.235 | -0.373 (inactive) | 0.173 | -0.102 (inactive) | 0.201 (inactive) | 1.5 (inactive) | -0.981 (inactive) | 0.304 | 0.108 | 0.658 | 0.268 | 1.93
4 | COc1ccc(NC(=O)O[C@H]2[C@H](OC(=O)Nc3ccccc3)[C@H](OC(=O)Nc3ccccc3)[C@@H](OC)O[C@@H]2CO)cc1 | 1.65 | 1.19 | 0.709 | 0.284 | 1.35 | 1.45 | 0.732 | 0.735 | 0.98 | -0.128 (inactive) | 1.14 | -4.38 (inactive) | 0.643 (inactive) | 0.204 (inactive) | -1.05 (inactive) | 0.0994 | 0.398 | 0.97 | 1.1 | 1.44
5 | COC(=O)c1ccc([C@H](NC(=O)c2ccco2)[C@]2(C)C[C@H]2C2CCCCC2)cc1 | -0.162 | -0.678 | -0.59 | -0.293 | -0.633 | -1.11 | -0.573 | -1.58 | 0.638 | 1.34 (inactive) | 0.0108 | -2.84 (inactive) | -0.635 (inactive) | -0.368 (inactive) | 0.898 (inactive) | 0.689 | 0.0659 | -2.21 | -0.568 | -1.21
